In the library only some 7.3% were active in any assay of this set; here they are far more common.
Rab9 prom act: qHTS Assay for Rab9 Promoter Activators; Huh7 Rab9 promoter-luciferase reporter, luminescence, 24 h; Potency, µM (titrated, usually from 9.22 µM), for inactives: top-dose activation, negative = inhibition, actives largely listed as activators; 320,000 tested, 2.8% active; note: % of control where 0% means no effect; nearly all actives have a fitted effect of over 60% in size
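Luminescence read-out: Huh7 cells stably expressing Rab9-luciferase, treated 24 h with compound at 37 °C, then lysed with luciferase reagent for 10 min at ambient before reading.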
KinaseGlo FLuc: Counterscreen for Luciferase (Kinase-Glo TM) Inhibition. Luciferin 4-monooxygenase (Photuris pensylvanica), Q27757. Kinase-Glo luciferase, ATP luminescence, 8 min. Potency, µM (titrated, usually from 38.3 µM), without a hit: top-dose activity change, negative = inhibition, hits mostly inhibitors. 200,000 tested, 0.28% active; note: % is set by controls: 0 for no effect and ±100 for the full control effect; nearly all actives have a fitted effect of over 60% in size
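Substrate mix (final 50 mM imidazole pH 7.2, 50 mM KCl, 7 mM MgCl2, 10 uM ATP, 0.01% Tween 20, 0.05% BSA) plus pin-tool compound, then Kinase-Glo detection mix; 8 min ambient, luminescence read.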
SMN2 splice up: qHTS Assay for Enhancers of SMN2 Splice Variant Expression. Potency, µM (titrated, usually from 46.1 µM), for inactives: at the highest dose activity change, positive = activation, actives largely listed as activators. 210,000 tested, 2.8% active. HEK293 SMN2-luciferase splicing reporter, luminescence, 30-36 h; note: % of control where 0% means no effect; nearly all actives have a fitted effect of over 55% in size
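HEK293 cells carry an SMN2 minigene-luciferase reporter in which exon 7 inclusion puts luciferase in frame. Cells were seeded at 2000 cells/well, attached for 10-12 hours, then exposed to compounds for 30-36 hours at 37C before ONE-Glo luminescence.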
FLuc counter: qHTS profiling assay for firefly luciferase inhibitor/activator using purifed enzyme and Km concentrations of substrates (counterscreen for miR-21 project). AID 588342, 2011. 360,000 tested, 6.9% active. Potency, µM (titrated, usually from 57.5 µM), for inactives: at the highest dose activity change, negative = inhibition, hits mostly inhibitors. Luciferin 4-monooxygenase (Photinus pyralis), P08659. purified FLuc, Km substrates, luminescence inhibition;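 note: plate controls were vehicle for no effect and reference inhibitor for full effect; nearly all actives have a fitted effect of over 55% in size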
Target sequence (P08659 whole entry, looked up): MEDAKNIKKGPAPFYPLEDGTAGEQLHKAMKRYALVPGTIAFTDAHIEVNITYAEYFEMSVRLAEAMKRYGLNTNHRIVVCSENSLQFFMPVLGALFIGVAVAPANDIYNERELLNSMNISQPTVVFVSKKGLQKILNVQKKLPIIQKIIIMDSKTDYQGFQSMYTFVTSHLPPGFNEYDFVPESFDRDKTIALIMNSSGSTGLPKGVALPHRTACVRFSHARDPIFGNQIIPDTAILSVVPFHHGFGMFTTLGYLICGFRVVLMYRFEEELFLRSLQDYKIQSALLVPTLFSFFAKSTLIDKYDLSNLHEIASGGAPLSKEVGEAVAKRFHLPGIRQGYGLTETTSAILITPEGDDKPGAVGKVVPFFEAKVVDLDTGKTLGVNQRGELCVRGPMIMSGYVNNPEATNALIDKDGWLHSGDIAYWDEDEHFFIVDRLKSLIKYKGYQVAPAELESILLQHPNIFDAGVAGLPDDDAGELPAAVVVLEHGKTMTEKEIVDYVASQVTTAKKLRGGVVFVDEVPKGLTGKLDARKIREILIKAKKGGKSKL
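Purified P. pyralis luciferase, 10 nM final, with Km-level 10 uM D-luciferin and 10 uM ATP in 50 mM Tris acetate pH 7.5, 10 mM Mg acetate, 0.01% Tween-20, 0.05% BSA; 6-point qHTS titration about 60 µM downward; luminescence read.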
ELG1 genotoxic: qHTS screen for small molecules that induce genotoxicity in human embryonic kidney (HEK293T) cells expressing luciferase-tagged ELG1; HEK293T ELG1-luciferase reporter, luminescence, 16 h; Potency, µM (top dose mostly 46 µM), inactives show at the top dose activity change, positive = activation, actives largely listed as activators; 330,000 tested, 1.3% active; AID 504466, 2011; note: % of control where 0% means no effect; nearly all actives have a fitted effect of over 60% in size
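Genotoxic stress is detected as increased luminescence from luciferase-tagged ELG1 in HEK293T cells, measured with ONE-Glo after a 16 hr treatment at 37 °C.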
NPC1 promoter act: qHTS Assay for NPC1 Promoter Activators | Huh7 NPC1 promoter luciferase reporter, 24 h | AID 485313, 2010 | Potency, µM (doses to about 9.22 µM), without a hit: at the top dose activation, actives largely listed as activators | 320,000 tested, 2.4% active; note: % of control where 0% means no effect; nearly all actives have a fitted effect of over 60% in size
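Luminescence from an NPC1 promoter-driven luciferase reporter in stably transfected Huh7 cells was measured after 24 h compound treatment at 37 °C, followed by 10 min ambient incubation with luciferase detection reagent.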
* marks the source's active call; other numbers are inactive results; ? = inconclusive; nt = no result shown; [ ] = remark or other dose. Calls come from the whole dose curve; as a rule, active = well fitted curve in the direction sought with a large enough effect; inconclusive = small, poorly fitted or top-dose-only effect, or another doubt; inactive = no such curve, though single readings can be large; an effect the other way counts as inactive or inconclusive. Potency is the fitted concentration of half-maximal effect.

SMILES | Rab9 prom act | KinaseGlo FLuc | SMN2 splice up | FLuc counter | ELG1 genotoxic | NPC1 promoter act
COc1ccc(C(=O)COC(=O)c2cccnc2SC)cc1 | -9% | -21% | 3% | 3.8µM* | 0% | 4%
Cc1c(C(=O)O)nnn1-c1ccccc1 | 4% | 5% | 6% | 0% | 0% | -4%
COc1ccc(-c2cc(=O)c3c(O)cc(O)c(-c4cc(-c5cc(=O)c6c(O)cc(O)cc6o5)ccc4OC)c3o2)cc1 | nt | -4% | 26% | nt | nt | nt
c1ccc2sc(SCSc3nc4ccccc4s3)nc2c1 | 6% | -8%[7.66 µM] | -1%[9.22 µM] | ? | 9% | 12%
O=c1cc(COc2ccccc2[N+](=O)[O-])nc2sccn12 | 27% | nt | nt | -1% | 3% | 0%
CCN1CCN(C(=O)c2cnn(-c3cccc(Cl)c3)c2C2CCN(C(=O)OC(C)(C)C)CC2)CC1 | nt | nt | nt | -6% | nt | nt
O=C(c1ccc2c(c1)OCO2)N1CCN(S(=O)(=O)N2CCCCC2)CC1 | -5% | nt | nt | 0% | -6% | -7%
CSCCC(NC(=O)c1cccc([N+](=O)[O-])c1)c1nc2ccccc2[nH]1 (stereo unspecified) | 1% | 0% | 13% | -7% | -1% | -2%
C=CCNC(=O)CCc1nnc(C2(c3ccc(Cl)cc3)CCC2)o1 | 3.2µM* | -5% | 8.9µM* | 17µM* | ? | 29%
CC(=O)Nc1ccc(/C=N/N2CCCCC2)cc1 | 4.5µM* | -3% | 14µM* | 27µM* | ? | 3.2µM*
CC(=O)N1CCOc2ccc(S(=O)(=O)N3CCCCC3)cc21 | 1% | nt | nt | 3% | 1%[9.26 µM] | -8%
Cc1ccccc1NC(=O)c1cnc2ccccn2c1=O | 0.79µM* | ? | ? | 0.76µM* | ? | ?
CCOC(=O)Cc1nnc(Nc2ccc(C)cc2)c2ccccc12 | 3% | -1% | 2% | ? | -1% | 1%
Oc1ccc(-c2cccc(-c3ccc(O)cc3)n2)cc1 | 27% | 0% | ? | 17µM* | 11% | -3%
COc1cccc(-c2ncnn2-c2sc3c(c2C#N)CCCCC3)c1OC | nt | nt | 9% | 0.95µM* | nt | nt
CCSc1nnc(NC(=O)Nc2cccc(C)c2)s1 | ? | nt | nt | 11µM* | -9% | ?
Cc1ccccc1Cn1c(-c2ccc(=O)[nH]c2)nc2ccccc21 | 2%[1.84 µM] | nt | nt | 5% | 9% | -2%
CC(C)(O)C#Cc1ccc(CN2CCN(Cc3ccccc3)C(CCO)C2)cc1 (stereo unspecified) | 12% | nt | nt | 2% | -2% | 11%
CCOc1ccccc1N(CC(=O)Nc1ccc(S(=O)(=O)N2CCCC2)cc1)S(C)(=O)=O | -3% | nt | nt | 1% | -3% | 1%
Cc1cc([N+](=O)[O-])cc(/C=N/n2c(C)nc3ccccc3c2=O)c1O | -1% | nt | nt | 3% | 1% | 1%
COc1cccc(C(=O)Nc2ccc3c(c2)C(=O)N(CC2CCCO2)C3=O)c1 (stereo unspecified) | 25% | nt | nt | 9.5µM* | -9% | 23%
O=C1NC(=Nc2ccc(Cl)cc2)/C(=C/c2ccco2)S1 | -2% | -2% | ? | -13% | 10% | -2%
Nc1ccc(-c2c3ccccc3nc3ccccc23)cc1 | 1% | nt | nt | -1% | -2% | 1%
CC(C)(c1ccccc1)c1ccc(OCc2ccc(C(=O)O)o2)cc1 | 1.1µM* | nt | nt | 27µM* | ? | 2.8µM*
O=C(/C=C/c1ccccc1Cl)N1CCOCC1 | 4% | nt | nt | ? | 13% | 23%
SMILES | Rab9 prom act | KinaseGlo FLuc | SMN2 splice up | FLuc counter | ELG1 genotoxic | NPC1 promoter act
O=C(CCC(=O)n1ncc2ccccc21)N1CCCCC1 | 3% | nt | nt | ? | 0% | 1%
COc1ccc(Cl)cc1N(CC(=O)N/N=C/c1ccc(OC(C)C)cc1)S(=O)(=O)c1ccc(C)c([N+](=O)[O-])c1 | -1% | -2% | 0% | -2% | 0% | 4%
COc1ccc2[nH]cc(C=O)c2c1 | -4% | 0% | -14% | -2% | -2% | 8%
Cc1ccc(NC(=O)Nc2cccs2)nc1 | 2.2µM* | -5% | ? | 21µM* | ? | 4µM*
COc1ccccc1OCCNC(=O)c1ccc2c(c1)CCC2 | ? | nt | nt | 15µM* | 13µM* | ?
Cc1ccc(NC(=O)c2ccccc2N(C)S(=O)(=O)c2ccccc2)c(C)c1 | -1% | 3% | 12% | -2% | -4% | -1%
COc1ccc2c(c1)CCc1c(C(=O)NCc3cccnc3)noc1-2 | 15% | 0% | -1% | ? | 21µM* | 26%
CCOc1ccc(N2C(=O)c3ccccc3C2O)cc1 (stereo unspecified) | ? | 3% | 13µM* | 12µM* | 9.2µM* | 3.2µM*
O=C(CSc1ncnc2ccccc12)c1cccs1 | 0.45µM* | -16% | nt | 1.5µM* | ? | 1.8µM*
Cc1ccc(C)c(-c2ccc(=O)n(Cc3cccc(Br)c3)n2)c1 | -4% | nt | nt | 4% | -5% | -1%
CCn1c(C)csc1=NC(=O)c1ccccc1O | 2.8µM* | -14% | -9% | 13µM* | ? | 2.8µM*
CC(=O)Nc1ccc(-c2csc(NC(=O)C3=COCCO3)n2)cc1 | ? | nt | nt | -17% | 1% | 30%
CC(C)Nc1nc(-c2ccccn2)nc(-c2ccccc2)c1C#N | -5% | -1% | -26% | -2% | -4% | -8%
CC(C)OC(=O)CC1C(=O)NCCN1C(=S)NC(=O)CCc1ccccc1 (stereo unspecified) | -13% | -1% | nt | -1% | 1% | -1%
CCCN(CCC)C(=O)c1cc(-c2ccc3c(c2)OCO3)nc2ccccc12 | -1% | 12% | -17% | ? | -15% | -2%
COc1ccccc1OCCNC(=O)c1ccc2c(c1)OCCO2 | 2.2µM* | nt | nt | ? | ? | 3.2µM*
O=C(N/N=C/c1ccc(OC(=O)c2ccccc2Cl)cc1)c1ccccn1 | ? | nt | nt | 1.5µM* | 8.2µM* | 2.8µM*
CCC(=O)N1c2ccccc2C(N(C(C)=O)c2ccccc2)CC1C (stereo unspecified) | -3% | 1% | 5.6µM* | 6% | ? | -12%
Cc1cc(/C=C2\SC(=S)NC2=O)c(C)n1C | -7% | -3% | 11% | 27µM* | 11% | 3%
COc1cccc(Nc2ncnc3c2cnn3-c2cccc(C)c2)c1 | ? | -2% | -9% | 17µM* | 5% | ?
COc1cc(C(=O)NCC(=O)N/N=C/c2cccc(OC(=O)c3ccco3)c2)cc(OC)c1OC | 3% | 0% | 7% | ? | 13% | -4%
Cc1cc2ccccn2c1C(=O)c1ccc(Cl)cc1 | 15% | -2% | -14% | ? | -4% | 3%
CN(C)c1ccc(NC(=O)c2cccc(C(=O)Nc3ccc(N(C)C)cc3)n2)cc1 | 3.2µM* | -9% | 14µM* | 1.5µM* | 5% | 2.8µM*
c1ccc(-c2onc(-c3ccco3)c2-c2ccc3[nH]ccc3c2)cc1 | 4% | nt | nt | 19µM* | -2% | -1%
